A selection: hits, their analogues and other compounds. The true share with any hit is near 5.9%.
HepG2 tox-1 – qHTS for Inhibitors of TGF-b: Cytotox Counterscreen; HepG2 CAGA-GFP viability, ATP luminescence, 18 h; AID 588856, 2011; actives 0.76% (n = 410,000); Potency, µM (series often up to 46.1 µM), for the others: top-dose activity change, negative = cytotoxicity, hits mostly cytotoxic
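CellTiter-Glo luminescence gave cytotoxicity after 18 hours at 37 degrees C. The cells were HepG2 CAGA-GFP in 1% FBS DMEM, stimulated with 500 pg/mL TGF-beta after compound addition. %Activity was normalised to no-cell wells (complete cell-killing) and DMSO (no toxicity), and curves were fitted and classified.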
KB-V1 cytotox – qHTS assay for MDR1-selective chemotherapeutics: Primary screen using the drug-selected MDR subline cells KB-V1; KB-V1 MDR cells viability, CellTiter-Glo, 72 h; Potency, µM (highest dose often 46.1 µM), actives largely listed as cytotoxic; actives 3.4% (n = 400,000); note: % is set by controls: 0 for no effect and ±100 for the full control effect; nearly all actives have a fitted effect of over 60% in size
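Cells of the MDR subline KB-V1 are plated, dosed with compound at multiple concentrations, and incubated 72 h at 37 degrees C; CellTiter-Glo is then added and luminescence read after 10 min.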
TGFb inhibitor – qHTS for Inhibitors of TGF-b | Potency, µM (top dose mostly 46.1 µM), inactives show at the highest dose activity, negative = inhibition, most hits filed as inhibitors | actives 1.2% (n = 410,000) | HepG2 CAGA-GFP TGF-b/SMAD3 reporter, GFP fluorescence, 18 h; TGF-beta stimulated, 500 pg/mL final; note: % is set by controls: 0 for no effect and ±100 for the full control effect; nearly all actives have a fitted effect of over 65% in size
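First, reporter cells (HEPG2 CAGA-GFP) rested 2 h at 37 degrees C. Next, compounds were pinned in and TGF-beta added to 500 pg/mL final. After 18 h, GFP was imaged per cell and summed per well.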
ATXN2 expr inh – Primary qHTS for Inhibitors of ATXN expression; actives 0.72% (n = 360,000); HEK-293 ATXN2-luciferase reporter, luminescence, 24 h; Potency, µM (top dose mostly 57 µM), inactives show at the top dose activity change, negative = inhibition, hits mostly inhibitors; note: % is set by controls: 0 for no effect and ±100 for the full control effect; nearly all actives have a fitted effect of over 55% in size
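qHTS (up to 57 uM final) was run with 24 h compound exposure of reporter cells at 37 °C. Each well was multiplexed: SteadyGlo luminescence measured ATXN2-luciferase expression after a fluorogenic Gly-Phe-AFC viability readout (25 uM final).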
KB-3-1 cytotox – qHTS assay for MDR1-selective chemotherapeutics: Primary screen using the parental adenocarcinoma cell KB-3-1. Potency, µM (highest dose often 46.1 µM), most hits filed as cytotoxic. actives 1.4% (n = 400,000). AID 1347075, 2019. KB-3-1 viability, CellTiter-Glo ATP luminescence, 72 h; note: % is set by controls: 0 for no effect and ±100 for the full control effect; nearly all actives have a fitted effect of over 60% in size
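Cytotoxicity measured as CellTiter-Glo luminescence after 72 h at 37 C. Compound titrations were pinned onto drug-naive KB-3-1 parental adenocarcinoma cells grown in DMEM with 10% FBS, and normalized data fitted to concentration-response curves.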
S2 tox – Viability Counterscreen for Primary qHTS for Inhibitors of ATXN expression | Potency, µM (top dose mostly 56.7 µM), actives largely listed as cytotoxic | actives 0.49% (n = 400,000) | S2 cells (HEK-293 line with an ATXN2-luciferase reporter) viability, CellTiter-Fluor protease fluorescence, 24 h; note: nearly all actives have a fitted effect of over 40% in size
TGFb CAGA inh – qHTS for Inhibitors of TGF-b: Confirmation of Cherry Picks; shares compounds with TGFb inhibitor; HepG2 CAGA-GFP TGF-b reporter, GFP fluorescence, 18 h; cells stimulated with TGF-beta, 500 pg/mL; Potency, µM (highest dose often 46.1 µM), for the others: top-dose activity, negative = inhibition, most hits filed as inhibitors; actives 63% (n = 1,600); note: % is set by controls: 0 for no effect and ±100 for the full control effect; nearly all actives have a fitted effect of over 65% in size
HepG2 tox-2 – qHTS for Inhibitors of TGF-b: Cytotox Counterscreen for Cherry Picks; shares compounds with TGFb inhibitor; HepG2 CAGA-GFP viability, ATP luminescence, 18 h; cells stimulated with TGF-beta, 500 pg/mL; Potency, µM (series often up to 46.1 µM), without a hit: at the top dose activity, negative = cytotoxicity, actives largely listed as inhibitors; actives 27% (n = 1,600); note: % is set by controls: 0 for no effect and ±100 for the full control effect; nearly all actives have a fitted effect of over 70% in size
TGFb CCL64 inh – qHTS for Inhibitors of TGF-b: CCL64 Cells Orthogonal Assay for Cherry Picks; shares compounds with TGFb inhibitor; actives 41% (n = 1,600); Potency, µM (series often up to 46.1 µM), for inactives: at the top dose activity, negative = inhibition, actives largely listed as inhibitors; CCL64 CAGA-GFP reporter, TGF-b stimulated, GFP fluorescence, 18 h; note: nearly all actives have a fitted effect of over 65% in size
COP TGFb inh – qHTS for Inhibitors of TGF-b: Hit Validation in HepG2 Cells using COP promoter; shares compounds with TGFb inhibitor; HepG2 COP-GFP TGF-b reporter, GFP fluorescence, 18 h; cells stimulated by added recombinant TGF-beta; Potency, µM (highest dose often 46.1 µM), inactives show top-dose activity, negative = inhibition, usual class: inhibitors; actives 3% (n = 1,600); AID 720537, 2013; note: nearly all actives have a fitted effect of over 70% in size
The depositor's hits bear a star. Calls come from the whole dose curve; as a rule, active = well fitted curve in the direction sought with a large enough effect; inconclusive = small, poorly fitted or top-dose-only effect, or another doubt; inactive = no such curve, though single readings can be large; an effect the other way counts as inactive or inconclusive. Potency is the fitted concentration of half-maximal effect.

How did Cc1nc2c(-c3ccc(F)cc3)c(C)nn2c(C)c1CCC(=O)NCc1ccc(F)cc1 do in these assays?
HepG2 tox-1: 0%; KB-V1 cytotox: inactive; TGFb inhibitor: -5%; ATXN2 expr inh: -4%; KB-3-1 cytotox: inactive; S2 tox: inactive

How did CC(C)(C)c1ccc(Cn2c(=O)cnc3ccccc32)cc1 do in these assays?
HepG2 tox-1: -16%; KB-V1 cytotox: inconclusive; TGFb inhibitor: 10µM*; ATXN2 expr inh: inconclusive; KB-3-1 cytotox: inconclusive; S2 tox: inactive; TGFb CAGA inh: 18µM*; HepG2 tox-2: inconclusive; TGFb CCL64 inh: -27%; COP TGFb inh: -15%

How did COc1ccc(-c2cn3c(C)c(C(=O)N4CCN(c5ccc(F)cc5)CC4)sc3n2)cc1 do in these assays?
HepG2 tox-1: -38%; KB-V1 cytotox: inactive; TGFb inhibitor: 0%; ATXN2 expr inh: 19%; KB-3-1 cytotox: inactive; S2 tox: inactive

What do the screens show for `COc1ccc(S(=O)(=O)N2CCC(C(=O)N3CCc4ccccc4C3)CC2)cc1Cl`?
HepG2 tox-1: -11%; KB-V1 cytotox: inactive; TGFb inhibitor: inconclusive; ATXN2 expr inh: 1%; KB-3-1 cytotox: inactive; S2 tox: inactive; TGFb CAGA inh: inconclusive; HepG2 tox-2: -26%; TGFb CCL64 inh: inconclusive; COP TGFb inh: 18%

What do the screens show for `Cc1cc(S(=O)(=O)N2CCN(CC(=O)NCCc3cccs3)CC2)ccc1Br`?
HepG2 tox-1: -8%; KB-V1 cytotox: inactive; TGFb inhibitor: 11µM*; ATXN2 expr inh: -15%; KB-3-1 cytotox: inactive; S2 tox: inactive; TGFb CAGA inh: inconclusive; HepG2 tox-2: -10%; TGFb CCL64 inh: -10%; COP TGFb inh: 25%

Results for CCCCc1nn2c(=O)cc(COC(=O)CNC(=O)COc3ccc(C)cc3)nc2s1 ?
HepG2 tox-1: -7%; KB-V1 cytotox: inconclusive; TGFb inhibitor: -21%; ATXN2 expr inh: 2%; KB-3-1 cytotox: inactive; S2 tox: inactive

What do the screens show for `CCCn1c(COc2cccc(C)c2)nc2ccccc21`?
HepG2 tox-1: -21%; KB-V1 cytotox: inactive; TGFb inhibitor: -19%; ATXN2 expr inh: 11%; KB-3-1 cytotox: inactive; S2 tox: inactive

What do the screens show for `O=C(CSC1=NNC(c2ccccn2)S1)Nc1ccc(C(F)(F)F)cc1` (stereo not drawn)?
HepG2 tox-1: -23%; KB-V1 cytotox: inactive; TGFb inhibitor: inconclusive; ATXN2 expr inh: inconclusive; KB-3-1 cytotox: inconclusive; S2 tox: inactive; TGFb CAGA inh: -20%; HepG2 tox-2: -22%; TGFb CCL64 inh: inconclusive; COP TGFb inh: -1%

Results for COc1ccccc1N1CCN(C(=O)c2ccc(-c3ccc(Cl)cc3)o2)CC1 ?
HepG2 tox-1: -46%; KB-V1 cytotox: inconclusive; TGFb inhibitor: 8.9µM*; KB-3-1 cytotox: 4.6µM*; S2 tox: inconclusive; TGFb CAGA inh: 13µM*; HepG2 tox-2: 12µM*; TGFb CCL64 inh: inconclusive; COP TGFb inh: 53%

Results for COc1ccc(CNC(=O)C[C@H]2C[C@H](C(=O)N3CCOCC3)[C@@]3(CCC4CCCC4)c4[nH]c5cc(-c6ccco6)ccc5c4CCN3C2=O)cc1OC ?
HepG2 tox-1: -20%; KB-V1 cytotox: inactive; TGFb inhibitor: 13µM*; ATXN2 expr inh: inconclusive; KB-3-1 cytotox: inconclusive; S2 tox: inactive; TGFb CAGA inh: 6.5µM*; HepG2 tox-2: -21%; TGFb CCL64 inh: inconclusive; COP TGFb inh: 43%

What do the screens show for `CCOc1ccc(CCN2C(=S)N([C@@H](CC(C)C)CN3CCCC3CN3C(=S)NC[C@@H]3Cc3ccc(O)cc3)C[C@@H]2CC(C)C)cc1` (stereo partly drawn)?
HepG2 tox-1: -4%; KB-V1 cytotox: inconclusive; TGFb inhibitor: 4.5µM*; ATXN2 expr inh: -26%; KB-3-1 cytotox: inconclusive; S2 tox: inconclusive; TGFb CAGA inh: 12µM*; HepG2 tox-2: -17%; TGFb CCL64 inh: inconclusive; COP TGFb inh: 3%

What do the screens show for `Cc1ccc(C(=O)Nc2nc(-c3ccccn3)cs2)o1`?
HepG2 tox-1: 2%; KB-V1 cytotox: inactive; TGFb inhibitor: inconclusive; KB-3-1 cytotox: inconclusive; S2 tox: inconclusive

How did COc1ccc(C(CCNCc2ccc(F)cc2)c2ccc(F)cc2)cc1 (stereo not drawn) do in these assays?
HepG2 tox-1: 7.9µM*; KB-V1 cytotox: inconclusive; TGFb inhibitor: 2.8µM*; ATXN2 expr inh: inconclusive; KB-3-1 cytotox: inconclusive; S2 tox: inconclusive; TGFb CAGA inh: inconclusive; HepG2 tox-2: 16µM*; TGFb CCL64 inh: inconclusive; COP TGFb inh: inconclusive

What do the screens show for `CCOC(=O)c1c(C)[nH]c(C)c1S(=O)(=O)N1CCC(C(=O)Nc2ccc(OCC)cc2)CC1`?
HepG2 tox-1: 10%; KB-V1 cytotox: inactive; TGFb inhibitor: 1%; ATXN2 expr inh: 6%; KB-3-1 cytotox: inactive; S2 tox: inactive

Source: PubChem (National Center for Advancing Translational Sciences (NCATS))
